Test results published in ChEMBL document CHEMBL1961873, “Compounds: GSK PKIS; Assays: Nanosyn kinase panel” (2012).

How the values were obtained:
[1] = target: Protein kinase C gamma type (Homo sapiens) (UniProt P05129); details: at 1 µM;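 further: each value is an averaged percent inhibition of the enzyme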
[2] = target: T1, Protein kinase C iota type (Homo sapiens) (UniProt P41743); details: at 0.1 µM
T1 sequence (whole entry): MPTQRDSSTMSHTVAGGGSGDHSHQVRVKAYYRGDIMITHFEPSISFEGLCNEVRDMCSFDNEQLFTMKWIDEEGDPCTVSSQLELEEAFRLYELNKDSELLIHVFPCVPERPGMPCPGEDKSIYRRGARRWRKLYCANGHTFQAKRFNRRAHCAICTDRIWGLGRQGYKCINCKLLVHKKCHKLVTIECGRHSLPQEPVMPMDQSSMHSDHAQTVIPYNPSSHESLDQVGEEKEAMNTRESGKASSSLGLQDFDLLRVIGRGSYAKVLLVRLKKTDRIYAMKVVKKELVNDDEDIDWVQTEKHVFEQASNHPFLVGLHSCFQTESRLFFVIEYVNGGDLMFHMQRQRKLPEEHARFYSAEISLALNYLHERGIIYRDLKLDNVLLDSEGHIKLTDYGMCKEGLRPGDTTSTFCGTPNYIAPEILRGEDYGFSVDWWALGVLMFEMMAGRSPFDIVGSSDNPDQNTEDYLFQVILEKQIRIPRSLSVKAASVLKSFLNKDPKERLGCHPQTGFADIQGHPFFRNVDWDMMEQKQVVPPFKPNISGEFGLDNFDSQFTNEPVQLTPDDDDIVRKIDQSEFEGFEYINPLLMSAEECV

[3] = target: T1, Protein kinase C iota type (Homo sapiens); details: at 1 µM
[4] = target: Protein kinase C theta type (Homo sapiens) (UniProt Q04759); details: at 0.1 µM
Chain of Protein kinase C theta type (Homo sapiens) (Q04759 whole entry, looked up): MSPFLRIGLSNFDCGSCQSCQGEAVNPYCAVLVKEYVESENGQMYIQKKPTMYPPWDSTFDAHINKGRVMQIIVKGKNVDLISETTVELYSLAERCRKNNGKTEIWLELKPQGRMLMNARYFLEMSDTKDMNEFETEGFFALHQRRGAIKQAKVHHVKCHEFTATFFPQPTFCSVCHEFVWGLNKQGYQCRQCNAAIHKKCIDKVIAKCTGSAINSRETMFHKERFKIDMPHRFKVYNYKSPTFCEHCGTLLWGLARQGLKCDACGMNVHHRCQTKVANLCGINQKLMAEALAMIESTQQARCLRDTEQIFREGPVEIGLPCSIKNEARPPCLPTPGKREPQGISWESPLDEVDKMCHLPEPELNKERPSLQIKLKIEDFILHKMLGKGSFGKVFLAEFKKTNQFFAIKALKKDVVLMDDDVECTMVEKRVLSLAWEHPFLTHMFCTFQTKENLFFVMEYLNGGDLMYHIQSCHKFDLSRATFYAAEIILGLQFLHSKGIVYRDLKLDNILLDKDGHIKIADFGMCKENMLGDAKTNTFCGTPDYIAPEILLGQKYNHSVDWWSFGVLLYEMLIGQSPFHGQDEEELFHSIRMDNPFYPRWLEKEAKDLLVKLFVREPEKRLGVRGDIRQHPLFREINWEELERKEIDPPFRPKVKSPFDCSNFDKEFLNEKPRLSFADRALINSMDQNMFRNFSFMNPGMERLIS

[5] = target: Protein kinase C theta type (Homo sapiens) (UniProt Q04759); details: at 1 µM
[6] = target: Protein kinase C beta type (Homo sapiens) (UniProt P05771); details: at 0.1 µM
Chain of Protein kinase C beta type (Homo sapiens) (P05771 2-671 limits assumed): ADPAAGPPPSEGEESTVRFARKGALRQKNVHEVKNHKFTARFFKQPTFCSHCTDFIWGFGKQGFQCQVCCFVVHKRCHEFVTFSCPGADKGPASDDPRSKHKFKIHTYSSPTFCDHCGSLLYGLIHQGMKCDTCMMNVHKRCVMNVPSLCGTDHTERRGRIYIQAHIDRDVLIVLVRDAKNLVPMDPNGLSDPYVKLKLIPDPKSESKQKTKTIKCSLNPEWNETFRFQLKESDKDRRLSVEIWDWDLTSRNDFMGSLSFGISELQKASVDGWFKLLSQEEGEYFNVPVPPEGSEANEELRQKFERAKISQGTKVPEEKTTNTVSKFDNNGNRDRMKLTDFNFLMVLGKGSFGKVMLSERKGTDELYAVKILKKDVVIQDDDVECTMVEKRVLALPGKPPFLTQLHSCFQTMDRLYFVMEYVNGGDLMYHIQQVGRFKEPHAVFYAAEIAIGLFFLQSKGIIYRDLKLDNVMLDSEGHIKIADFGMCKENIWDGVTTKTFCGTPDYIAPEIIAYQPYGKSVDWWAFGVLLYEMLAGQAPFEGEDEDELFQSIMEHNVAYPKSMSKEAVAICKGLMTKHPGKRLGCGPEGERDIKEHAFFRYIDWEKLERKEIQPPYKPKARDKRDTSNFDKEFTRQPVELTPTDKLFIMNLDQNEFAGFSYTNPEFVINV

[7] = target: Protein kinase C beta type (Homo sapiens) (UniProt P05771); details: at 1 µM
[8] = target: T2, Serine/threonine-protein kinase D1 (Homo sapiens) (UniProt Q15139); details: at 0.1 µM
T2 sequence (whole entry): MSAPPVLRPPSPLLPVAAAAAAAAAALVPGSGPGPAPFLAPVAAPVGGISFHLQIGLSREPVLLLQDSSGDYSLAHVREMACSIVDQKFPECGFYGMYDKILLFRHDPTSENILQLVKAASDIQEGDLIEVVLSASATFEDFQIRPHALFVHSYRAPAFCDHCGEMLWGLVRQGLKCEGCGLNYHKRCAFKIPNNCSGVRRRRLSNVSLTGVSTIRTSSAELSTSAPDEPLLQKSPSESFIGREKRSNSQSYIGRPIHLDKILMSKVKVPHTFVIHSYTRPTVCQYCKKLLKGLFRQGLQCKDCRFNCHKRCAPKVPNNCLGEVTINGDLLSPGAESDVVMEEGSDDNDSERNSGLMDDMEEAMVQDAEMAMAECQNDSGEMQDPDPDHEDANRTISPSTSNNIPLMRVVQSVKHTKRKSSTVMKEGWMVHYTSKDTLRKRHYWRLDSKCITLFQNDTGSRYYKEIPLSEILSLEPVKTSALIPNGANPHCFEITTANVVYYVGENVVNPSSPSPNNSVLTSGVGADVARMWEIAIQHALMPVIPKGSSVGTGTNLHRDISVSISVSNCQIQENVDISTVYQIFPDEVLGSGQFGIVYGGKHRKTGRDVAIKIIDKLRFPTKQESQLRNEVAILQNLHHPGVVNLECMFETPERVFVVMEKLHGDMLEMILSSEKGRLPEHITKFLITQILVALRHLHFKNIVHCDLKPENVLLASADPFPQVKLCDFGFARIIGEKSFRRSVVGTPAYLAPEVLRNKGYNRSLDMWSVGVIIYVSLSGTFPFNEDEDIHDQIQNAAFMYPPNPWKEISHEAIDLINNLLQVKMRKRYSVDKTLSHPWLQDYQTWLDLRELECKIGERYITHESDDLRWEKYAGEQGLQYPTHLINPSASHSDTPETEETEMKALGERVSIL

[9] = target: T2, Serine/threonine-protein kinase D1 (Homo sapiens); details: at 1 µM
[10] = target: T3, Serine/threonine-protein kinase D2 (Homo sapiens) (UniProt Q9BZL6); details: at 0.1 µM;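 further: reported percent inhibition values are means, part of the GSK PKIS kinase panel screen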
T3 sequence (whole entry): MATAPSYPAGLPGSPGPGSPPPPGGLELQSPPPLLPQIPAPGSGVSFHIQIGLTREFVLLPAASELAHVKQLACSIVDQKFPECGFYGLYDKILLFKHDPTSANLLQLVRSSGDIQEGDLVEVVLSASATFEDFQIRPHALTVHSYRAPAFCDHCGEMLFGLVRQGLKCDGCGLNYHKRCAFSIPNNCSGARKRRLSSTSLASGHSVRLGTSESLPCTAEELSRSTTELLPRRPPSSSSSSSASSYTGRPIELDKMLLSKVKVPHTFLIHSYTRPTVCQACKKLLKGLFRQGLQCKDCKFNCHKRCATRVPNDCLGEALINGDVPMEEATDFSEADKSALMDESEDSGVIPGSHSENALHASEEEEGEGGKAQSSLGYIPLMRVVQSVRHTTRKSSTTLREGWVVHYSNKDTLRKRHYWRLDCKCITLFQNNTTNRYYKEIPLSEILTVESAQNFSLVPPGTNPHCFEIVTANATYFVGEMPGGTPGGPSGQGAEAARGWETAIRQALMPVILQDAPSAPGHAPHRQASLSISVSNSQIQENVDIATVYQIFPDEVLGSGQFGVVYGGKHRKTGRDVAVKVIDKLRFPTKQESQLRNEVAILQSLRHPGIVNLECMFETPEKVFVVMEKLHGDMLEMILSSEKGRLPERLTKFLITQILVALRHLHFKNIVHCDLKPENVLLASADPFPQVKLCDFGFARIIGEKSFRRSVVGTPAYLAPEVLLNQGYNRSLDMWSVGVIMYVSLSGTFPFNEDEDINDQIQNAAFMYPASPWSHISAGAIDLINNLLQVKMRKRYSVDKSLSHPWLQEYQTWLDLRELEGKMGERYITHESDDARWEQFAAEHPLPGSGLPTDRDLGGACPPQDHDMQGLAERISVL

| SMILES | inhibition [1] | inhibition [2] | inhibition [3] | inhibition [4] | inhibition [5] | inhibition [6] | inhibition [7] | inhibition [8] | inhibition [9] | inhibition [10] |
| --- | --- | --- | --- | --- | --- | --- | --- | --- | --- | --- |
| C/C(Nc1ccc(S(N)(=O)=O)cc1)=C1/C(=O)Nc2ccccc21 | 2.57% | -0.37% | 0.02% | -0.23% | 3.24% | -0.77% | 1.28% | 0.51% | 15.9% | 0.69% |
| COc1ccc(-c2ccc3c(NC(=O)C4CC4)n[nH]c3n2)cc1 | 2.95% | 0.3% | -0.23% | 1.39% | 2.97% | 0.8% | 0.48% | 2.32% | 1.39% | 1.92% |
| Fc1ccc(-c2ncn(CCCN3CCOCC3)c2-c2ccncc2)cc1 | 0.34% | 0.16% | 0.41% | -0.92% | -2.08% | 0.1% | 0.17% | 1.04% | 2.24% | 2.15% |
| O=C(Nc1ccc(Oc2ccc3[nH]c(NC(=O)c4ccccc4)nc3c2)cc1)Nc1cc(C(F)(F)F)ccc1F | 3.66% | 1.82% | 0.93% | 1.79% | 2.18% | 1.51% | 4.95% | 2.05% | 3.41% | 3.12% |
| COc1cc(N2CCN(C(C)C)CC2)ccc1Nc1nc(Nc2ccc(F)cc2C(=O)NC[C@@H](O)CO)c2cc[nH]c2n1 | 7.34% | 2.87% | 0.36% | 3.85% | 6.2% | 1.04% | 2.5% | 1.65% | 13.4% | 3.16% |
| CS(=O)(=O)CCNCc1cc(-c2cc3c(Nc4ccc(OCc5cccc(F)c5)c(Cl)c4)ncnc3s2)cs1 | 0.58% | 1.33% | 1.53% | 2.91% | 4.44% | 0.62% | 2% | 4.69% | 8.12% | 4.1% |
| CN(C)c1ccc2c(c1)/C(=C/Nc1ccc(S(N)(=O)=O)cc1)C(=O)N2 | 2.72% | 2.24% | 1.5% | 1.16% | 0.84% | 1.61% | 1.98% | 2.16% | 7.78% | 1.23% |
| COc1cc2ncn(-c3cc(OCCc4ccccc4)c(C(N)=O)s3)c2cc1OC | 1.47% | 1.14% | 1.71% | 0.51% | -0.63% | 0.9% | 1.22% | 2.65% | 5.06% | 3.79% |
| Fc1ccc(-c2nc3n(c2-c2ccncc2)CCS3)cc1 | 0.85% | 2.39% | 2.4% | 1.87% | 1.91% | 1.53% | 4.27% | 0.84% | 4.16% | 2.09% |
| COc1ccc2ncn(-c3cc(O[C@H](C)c4ccccc4Cl)c(C(N)=O)s3)c2c1 | 2.27% | 4.03% | 3.88% | 2.43% | 2.69% | 1.24% | 2.97% | -0.01% | -0.79% | -0.02% |
| CCN(CC)Cc1ccc(Nc2nccc(-c3cnn4ncccc34)n2)cc1 | 7.9% | 1.27% | 2.03% | 2.37% | 4.84% | 1% | 6.38% | 36.3% | 65.6% | 28.1% |
| O=C(Nc1n[nH]c2cc(-c3ccccc3)ccc12)C1CC1 | 1.52% | 2.86% | 3.51% | 2.7% | 1.97% | 1.8% | 3.32% | 4.43% | 5.64% | 4.79% |
| NC(=O)c1cc(-c2ccncc2)cc(-c2ccccc2)c1N | 4.29% | 2.83% | 4.85% | 2.27% | 4.49% | 1.9% | 2.02% | 4.07% | 6.39% | 5.01% |
| Cc1ccc(NC(=O)c2ccoc2)cc1-c1ccc(C(=O)NCC2CC2)cc1 | -0.41% | 1.53% | -0.02% | 0.79% | 0.76% | -0.21% | 0.92% | 3.2% | 2.32% | 2.39% |
| CCc1nccc2c1nc(-c1nonc1N)n2CC | -2.73% | -0.45% | 1.45% | -0.41% | 0.94% | 0.5% | 1.81% | 1.12% | 2.3% | 1.51% |
| NCc1ccc(-n2c(-c3nonc3N)nc3cnccc32)cc1 | 42.1% | 4.36% | 27.5% | 17.2% | 59.4% | 7.63% | 37.7% | 8.16% | 41% | 8.58% |
| COc1cc(Nc2ncc3c(C)nc(-c4cccc(C(F)(F)F)c4)n3n2)cc(OC)c1OC | 7.63% | 0.74% | 0.54% | 1.87% | 5.29% | 1.35% | 2.31% | 1.48% | 2.12% | 1.81% |
